H9c2 protect: protects H9c2 cardiomyocytes from peroxide injury | H2O2 injury protection, ATPLite, 2 h | protection from H2O2 cell death, % at 20 µM | 360,000 tested, 0.63% active;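 active = compounds giving at least 50% protection of heart cells from peroxide-induced death in the single-dose screen, raw or plate-pattern-corrected value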
ARNT-TACC3 inh: ARNT/TACC3 interaction disruption. inhibition, % at 9.99 µM. Q9Y6A5. 390,000 tested, 0.66% active. AlphaScreen His-ARNT PAS-B/GST-TACC3 binding, luminescence; TACC3 fragment carries E629A point mutation. AID 623870;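 active = mean inhibition of replicates at least 50% and at least half of replicates each reaching 50%; inconclusive = half or more replicates reach 50% but mean below 50%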
aDG glyco up: alpha-DG glycosylation activation. Pro5-aDG cells, alpha-DG glycosylation AlphaScreen (IIH6); 0% Pro5, 100% B10-LARGE cell signal. activation, % at 10 µM. 360,000 tested, 0.22% active. AID 624168;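 active = activation of at least 8% versus controls, or a plate z-score of at least 8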;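 note: Pro5 are CHO cells carrying HIG-tagged alpha-DG that lacks glycosylation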
Vif imaging: HIV Vif inhibition; HEK293T cells, Vif self-association by quenched fluorescence, imaging, 24 h; inhibition, % at 7.49 µM; 340,000 tested, 0.35% active; in the data active = inhibition above about 50%, passing the limit was not always enough; inconclusive = no clear call, values can overlap the other calls; inactive = below about 31%
Glyco luc inh: N-linked glycosylation inhibition; AID 588692; D54 ERlucT glycosylation luciferase reporter, 24 h; percent of 100 nM tunicamycin response; 360,000 tested, 0.23% active; reporter increase, % at 12.5 µM;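 active = mean luciferase reporter signal, scaled so untreated is 0 and the glycosylation-blocking control 100, at or above a set limit in every replicate; inconclusive = mean reaches the limit but not every replicate does; inactive = mean below the limit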;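 note: luciferase carries N-glycosylation sites so blocking glycosylation raises the light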
Large screens that a line does not name were inactive. In the library only some 1.7% were active in any assay of this set; here they are far more common.

CC(C)NC(=O)N(C)C[C@@H]1Oc2ccc(NC(=O)Nc3ccc(F)cc3)cc2C(=O)N([C@@H](C)CO)C[C@H]1C	none (no result: H9c2 protect, aDG glyco up, Vif imaging, Glyco luc inh)
CNC(=O)C[C@@H]1CC[C@@H]2[C@H](COc3ccc(NS(=O)(=O)c4ccccc4C)cc3C(=O)N2C)O1	none (no result: H9c2 protect, aDG glyco up, Vif imaging, Glyco luc inh)
CC(=O)Nc1cc(-c2cccc(N)c2)cn2c(-c3ccc(C(C)=O)cc3)cnc12	none (no result: ARNT-TACC3 inh)
CC1CCc2c(sc3ncn(CC(=O)N=Nc4c(O)[nH]c5ccccc45)c(=O)c23)C1 (configuration not stated)	none
CCOC(=O)c1cnc2c(C)c(Cl)ccc2c1NCCCN1CCOCC1	none
O=C(Nc1ncccc1O)c1ccc(S(=O)(=O)Nc2ccccc2)cc1	Glyco luc inh 128.8
CN(C)C(=O)c1ccc(-c2ccc([C@H]3[C@H](CO)N4CCCCN(C(=O)C5CC5)C[C@@H]34)cc2)cc1	none (no result: H9c2 protect, aDG glyco up, Vif imaging, Glyco luc inh)
Cc1nn(CC(=O)NC(=O)c2ccccc2)c(C)c1[N+](=O)[O-]	Vif imaging 54
CCOC(=O)C1CCN(C(=O)c2cc(S(=O)(=O)N(C)C)ccc2N2CCCC2)CC1	none
COc1cccc(/C=N/NC(=O)c2cc3c(OC)cccc3[nH]2)c1O	none
C[C@@H]1CCCCO[C@@H](CN(C)S(C)(=O)=O)[C@H](C)CN([C@@H](C)CO)C(=O)c2cc(NS(=O)(=O)c3ccccc3)ccc2O1	none (no result: H9c2 protect, aDG glyco up, Vif imaging, Glyco luc inh)
O=C(N/N=C/c1ccc2c(c1)OCO2)c1ccc(NC(=O)c2ccccc2Cl)cc1	H9c2 protect 56
CN(C)c1ccc(C(C[N+](=O)[O-])c2c(N)n(C)c(=O)n(C)c2=O)c(F)c1C#N (configuration not stated)	Glyco luc inh 28
Cc1cc(C(=O)N/N=C/c2c(C)[nH]n(-c3ccccc3)c2=O)n[nH]1	ARNT-TACC3 inh 84
COc1ccc(N(CC(=O)NCCSc2ccccc2)S(=O)(=O)c2ccccc2)c(OC)c1	H9c2 protect 56
Cc1cc(NC(=O)CSc2nnc(CNC(=O)c3ccc(C(C)(C)C)cc3)o2)no1	ARNT-TACC3 inh 47.1
Cc1ccc(C(NC(=O)C(C)C)c2cc([N+](=O)[O-])c3cccnc3c2O)cc1 (configuration not stated)	H9c2 protect 51.0, ARNT-TACC3 inh 50.3
Cn1c2ccccc2c2cc(/C=N/NC(=O)c3cc(O)cc(O)c3)ccc21	none
CO[C@H]1CN(C)C(=O)c2cc(NC(=O)c3cc(C)on3)ccc2OC[C@H](C)N(CC2CC2)C[C@@H]1C	none (no result: H9c2 protect, aDG glyco up, Vif imaging, Glyco luc inh)
COCCNC(=S)N1CCc2cc(OC)c(OC)cc2C1c1cccs1 (configuration not stated)	Glyco luc inh 59
Cc1cccc(S(=O)(=O)N2CCCCN3[C@H](CO)[C@H](c4ccc(C#CC5CC5)cc4)[C@@H]3C2)c1	none (no result: H9c2 protect, aDG glyco up, Vif imaging, Glyco luc inh)
O=C([C@@H]1[C@@H](CO)[C@@H]2Cn3c(ccc(C4=CCCCC4)c3=O)[C@H]1N2Cc1nccs1)N1CCOCC1	none (no result: H9c2 protect, aDG glyco up, Vif imaging, Glyco luc inh)
CCOc1cc([N+](=O)[O-])cc(/C=N/NC(=O)c2c(-c3ccccc3)noc2C)c1O	ARNT-TACC3 inh 57
CCCCCCCCCCCCCC(=O)NO	H9c2 protect 78.1 (no result: ARNT-TACC3 inh)
Clc1ccc2ccc3cccnc3c2n1	none
COc1ccc(OCC(O)CN2CCN(Cc3ccc4c(c3)OCO4)CC2)cc1 (configuration not stated)	ARNT-TACC3 inh 47
C[C@H](CO)N1C[C@H](C)[C@H](CN(C)C(=O)Nc2ccc(F)cc2)Oc2ccc(NS(=O)(=O)c3ccc(Cl)cc3)cc2C1=O	none (no result: H9c2 protect, aDG glyco up, Vif imaging, Glyco luc inh)
Cc1cc(C(=O)N/N=C/c2c(C)[nH]c3ccccc23)n[nH]1	none
CCN(CC)c1ccc(N=Nc2nn(C)c(C)c2[N+](=O)[O-])cc1	none
O=C1NC[C@H](Cc2ccccc2)N(C[C@H]2CCCN2C[C@H](Cc2ccccc2)N2C[C@H](Cc3ccc(O)cc3)N(CCc3ccccc3)C(=O)C2=O)C1=O	Glyco luc inh 37 (no result: Vif imaging)
CC(=O)N(C)C[C@H]1Oc2cc(-c3cccc(F)c3)ccc2S(=O)(=O)N([C@@H](C)CO)C[C@H]1C	none (no result: H9c2 protect, aDG glyco up, Vif imaging, Glyco luc inh)
CC(=O)N(C)C[C@H]1Oc2ncc(/C=C/c3ccccc3)cc2C(=O)N([C@H](C)CO)C[C@H]1C	none (no result: H9c2 protect, aDG glyco up, Vif imaging, Glyco luc inh)
Cc1[nH]n(-c2ccccc2)c(=O)c1Sc1ccc(Cl)cc1	none
N#C/C(=C/c1ccc(O)c(O)c1)C(=O)NCc1ccc(Cl)cc1	H9c2 protect 65.1
COc1ccccc1N=Nc1ccc(O)c2ncccc12	ARNT-TACC3 inh 66
C[C@H]1CN([C@@H](C)CO)C(=O)Cc2cc(NS(=O)(=O)c3ccccc3)ccc2O[C@@H]1CN(C)C(=O)Nc1cccc2ccccc12	none (no result: H9c2 protect, aDG glyco up, Vif imaging, Glyco luc inh)
CC(=O)N(C)C[C@@H]1Oc2ncc(C#Cc3ccccc3F)cc2C(=O)N([C@H](C)CO)C[C@H]1C	none (no result: H9c2 protect, aDG glyco up, Vif imaging, Glyco luc inh)
Cc1ccc(NC(=O)c2cc(S(=O)(=O)N(C)C)ccc2N2CCCC2)cc1F	Glyco luc inh 90
COc1ccc(Cc2nnc(N/N=C/c3ccc(O)cc3)[nH]c2=O)cc1OC	ARNT-TACC3 inh 92.1
CC1(OC(=O)c2cccs2)C(=O)C=C2C=C3CCCN3C=C2C1=O (configuration not stated)	ARNT-TACC3 inh 8.4
O=C(/C=C/c1ccc([N+](=O)[O-])s1)N1CCCCC1	Glyco luc inh 39
Oc1ccc(/C=N/Nc2nccnc2Cl)c(O)c1	H9c2 protect 52, Vif imaging 81
COCC#Cc1ccc2c(c1)O[C@@H](CN(C)C(=O)CN(C)C)[C@@H](C)CN([C@H](C)CO)S2(=O)=O	none (no result: H9c2 protect, aDG glyco up, Vif imaging, Glyco luc inh)
C=C(C)Cn1c(SCC(=O)N/N=C/c2c(O)ccc3ccccc23)nc2ccccc2c1=O	H9c2 protect 69.3
CN(C(=O)CSc1nc(N)cc(=O)[nH]1)C1CCCCC1	none (no result: ARNT-TACC3 inh)
O=C(N/N=C/c1ccc(O)cc1)Nc1cccc2nsnc12	H9c2 protect 58
C[C@H](CO)N1C[C@H](C)[C@H](CN(C)S(=O)(=O)c2ccc(F)cc2)Oc2c(NC(=O)C3CC3)cccc2C1=O	none (no result: H9c2 protect, aDG glyco up, Vif imaging, Glyco luc inh)
O=C(Nc1ccc(F)c(Cl)c1)c1csc([C@H]2C[C@H](O)[C@@H](CO)O2)n1	Vif imaging 54 (no result: ARNT-TACC3 inh)
CN(C)c1ccc(C(=O)C=Cc2ccc([N+](=O)[O-])cc2)cc1	none (no result: ARNT-TACC3 inh)
CC(=O)N(C)C[C@H]1Oc2ncc(C3=CCCC3)cc2C(=O)N([C@H](C)CO)C[C@H]1C	none (no result: H9c2 protect, aDG glyco up, Vif imaging, Glyco luc inh)
O=C(/C=C/c1ccc(S(=O)(=O)N2CCOCC2)cc1)NCc1ccc(Cl)cc1	ARNT-TACC3 inh 14
COc1ccc(/C=N/Nc2ccccn2)cc1O	ARNT-TACC3 inh 26
COc1ccc(CC(=O)NNC(=O)c2cnccn2)cc1	none
C[C@@H]1CN([C@@H](C)CO)C(=O)c2cc(NC(=O)NC3CCCCC3)ccc2O[C@@H]1CN(C)C(=O)NC1CCCCC1	none (no result: H9c2 protect, aDG glyco up, Vif imaging, Glyco luc inh)
CN1CCN(c2ccc(-c3cccc(NC(=O)COc4ccc(Cl)cc4Cl)c3)nn2)CC1	aDG glyco up 5.2
NC(=O)CC(NC(=O)Cc1ccc(Cl)cc1)c1ccc(NC2CC3CCC2C3)c([N+](=O)[O-])c1 (configuration not stated)	Glyco luc inh 37.1
CN1C(=O)c2cc(NC(=O)c3cscn3)ccc2OC[C@H]2O[C@@H](CC(=O)N3CCOCC3)CC[C@H]21	none (no result: H9c2 protect, aDG glyco up, Vif imaging, Glyco luc inh)
COc1ccc(S(=O)(=O)N2CCCCN3[C@@H](CO)[C@H](c4ccc(C#CC(C)C)cc4)[C@@H]3C2)cc1	none (no result: H9c2 protect, aDG glyco up, Vif imaging, Glyco luc inh)
C[C@@H]1CCCCO[C@@H](CN(C)CC2CCCCC2)[C@H](C)CN([C@H](C)CO)C(=O)c2cc(NC(=O)CCCCCC(=O)Nc3ccccc3N)ccc2O1	none (no result: H9c2 protect, aDG glyco up, Vif imaging, Glyco luc inh)
COc1cc(/C=N/NC(=O)CCC(=O)NC2CCCCC2)ccc1C	Vif imaging 50.9
C=CCn1c(SCC(=O)c2ccc(O)c(O)c2)nnc1-c1cccc(OC)c1	H9c2 protect 54.3
CC(C)NC(=O)N(C)C[C@@H]1Oc2ccc(NC(=O)Nc3ccc(C(F)(F)F)cc3)cc2CC(=O)N([C@@H](C)CO)C[C@H]1C	ARNT-TACC3 inh 46 (no result: H9c2 protect, aDG glyco up, Vif imaging, Glyco luc inh)
COc1cccc(/C=N\NC(=O)C2C(=O)NCC2c2ccccc2)c1O (configuration not stated)	H9c2 protect 72 (no result: ARNT-TACC3 inh)
Cc1[nH]n(-c2ccccc2)c(=O)c1C=NCc1ccncc1	ARNT-TACC3 inh 20 (no result: Vif imaging)
COCCCNC(=S)NNC(=O)c1ccccc1Br	none
CCOc1cc(Br)cc(/C=N/NC(=O)c2cccnc2)c1O	ARNT-TACC3 inh 56
CC(C)CC#Cc1ccc2c(c1)O[C@H](CN(C)C(=O)c1ccncc1)[C@H](C)CN([C@@H](C)CO)S2(=O)=O	none (no result: H9c2 protect, aDG glyco up, Vif imaging, Glyco luc inh)
CC(=O)N1[C@@H]2Cn3c(ccc(-c4ccccc4)c3=O)[C@H]1[C@@H](C(=O)NCC1CC1)[C@@H]2CO	none (no result: H9c2 protect, aDG glyco up, Vif imaging, Glyco luc inh)

High-throughput results deposited in PubChem by several laboratories.
